Values joined by “and” are separate entries in the source; they are usually repeats but may differ in a detail not shown here. Equal values may be shown once. Where a structure was tested more than once in an assay, its records may differ in their call. Active and inactive are the calls of the source.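 The calls were made as follows, unless noted: active = inhibition at or above 50% relative to wild type and mutant plate controls; inactive = inhibition below 50%.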
Legend:
[1] = inhibitors of TNFa-induced NFkB p65 translocation, primary screen, imaging, HUVEC, MLSMR starter and 10KST1 sets (AID 438;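 active = inhibition above 20% together with a positive visual image hit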;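 also: compound added about 3h40 before a 20 min TNFalpha stimulation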;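 as to inhibition: signal is the nuclear over cytoplasmic p65 intensity ratio per well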); settings: HUVEC TNFa-induced p65 nuclear translocation; cell count: measured here: nuclei count (cytotoxicity indicator), at 2.08 µM; inhibition: at 2 µM, stronger effect = higher value, 0% TNFa-plus-vehicle, 100% no-TNFa wells
[2] = inhibitors of mutant huntingtin aggregation, primary screen, imaging, exon1htt(103Q)mCFP cells, high-content imaging (AID 483;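 active = visual image review flags a hit and inhibition of aggregation exceeds 20%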;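 also: compound exposure lasted 3 days before fixation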;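 as to nuclei count: percent of the per-plate median nuclei count of sample wells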); settings: exon1htt(103Q)mCFP cell line, aggregate imaging, at 2 µM; inhibition of aggregation: stronger effect = higher value; nuclei count: measured here: cell count, toxicity
[3] = inhibitors of E-selectin induction by TNFa, primary screen, imaging, HUVEC, immunofluorescence, MLSMR starter and 10KST1 sets (AID 487;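 active = visually confirmed hit in the image check and inhibition above 20%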;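 as to inhibition: signal is fraction of cell area covered by stained E-selectin grains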;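 as to nuclei count: 100% = median nuclei count of all wells on the same plate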); settings: HUVEC TNFalpha-induced E-selectin immunofluorescence imaging, at 2 µM; inhibition: stronger effect = higher value; nuclei count: measured here: cell number, toxicity
[4] = DUSP6 inhibitors restoring Erk phosphorylation by chemical complementation, primary imaging in DUSP6-transfected HeLa (AID 609;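 active = compounds giving at least 50% inhibition in the cell-based MKP-3 phosphatase rescue imaging test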;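 as to inhibition: phospho-Erk level distribution per well compared with pooled transfected vehicle control wells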); settings: HeLa MKP-3 transfected, phospho-Erk imaging KS statistic, at 10 µM, cells stimulated with TPA for 15 min
[5] = target: Dual specificity protein phosphatase 6 (Homo sapiens) (UniProt Q16828); assay: as above; settings: HeLa MKP-3 transfected, phospho-Erk imaging KS statistic; at 10 µM; stronger effect = higher value; cells stimulated with TPA for 15 min
[6] = target: Voltage-gated potassium channel subunit beta-2 (Rattus norvegicus) (UniProt P62483); assay: KvBeta enzyme negative modulators, primary screen, biochemical, NADPH fluorescence (AID 622;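 active = fluorescence slope higher than the sample average by over 3 SD, cut at about -0.22 in these data, passing the limit was not always enough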;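 also: slope of raw intensity against log time taken from 70 to 1610 s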); settings: recombinant KvBeta, 4-cyanobenzaldehyde reduction, at 10 µM, stronger effect = higher value
[7] = target: Voltage-gated potassium channel subunit beta-2 (Rattus norvegicus) (UniProt P62483); assay: KvBeta positive modulators, primary screen, biochemical, NADPH fluorescence (AID 623;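 active = NADPH fluorescence slope more negative than the mean of all samples by about 3 SD, 99.7% confidence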;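 also: fluorescence intensity change per second fitted from 20 to 320 s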); settings: Recombinant KvBeta, NADPH fluorescence decrease slope, 10 min; at 10 µM; stronger effect = lower value
[8] = target: Alpha-2C adrenergic receptor (Homo sapiens) (UniProt P18825); assay: modulators of alpha2C/GIRK thallium flux, primary screen, cell-based, HEK293 alpha2C/GIRK1/2 (AID 624;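 active = fluorescence slope after compound addition differing from the mean of all screened samples at 99.7% confidence, in either direction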;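 also: slope of fluorescence ratio to pre-addition baseline per second over 15 to 24 s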); settings: thallium flux BTC fluorescence, at 10 µM, actives lie on both sides
[9] = inhibitors of larval lipid processing in zebrafish, primary screen, whole organism, PED6 fluorescence, gall bladder and intestine (AID 686;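 active = a full or partial loss of lipid-probe fluorescence in the fish gall bladder, intestine or both, judged by eye; inactive = no fluorescence loss, or compound toxic to the fish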;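 also: larvae 5 to 7 days old with five fish per well; signal comes from phospholipase A2 cleavage of quenched PED6 carried via bile; overnight exposure to compound and PED6 before scoring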); settings: Zebrafish larvae PED6 lipid processing, fluorescence scoring; screened at 20 µM (by protocol)
[10] = inhibitors of Chlamydomonas gravitaxis, primary screen, whole organism, Chlamydomonas reinhardtii, WT vs cilia-less mutant, absorbance, 96-well (AID 463189); settings: OD600 absorbance, 2 days, at 10 µM, stronger effect = higher value;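 also: 0% = wild type cc124 cells in DMSO and 100% = ciliumless bld1 mutant cells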
[11] = inhibitors of Sendai virus-induced IRF3 signaling, primary screen, TLR/RLR signaling modifier project, cell-based, Sendai virus stimulus, luciferase, 10K MLSCN set (AID 602276;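 active = inhibition at or above 50% at 10 µM; inactive = inhibition below 50%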;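 also: firefly luciferase from ISG56 promoter only with Renilla not read in this screen; 0% = Sendai virus plus DMSO and 100% = medium plus DMSO without virus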); settings: HEK293 RL24 IRF3 luciferase reporter, at 10 µM, stronger effect = higher value
[12] = inhibitors of poly I:C-induced TLR3 signaling, primary screen, cell-based, poly I:C stimulus, luciferase, 10K MLSCN set (AID 602277;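 active = inhibition of the reporter signal at or above 50%; inactive = inhibition below 50%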); settings: HEK293-TLR3 RL24 IRF3 luciferase reporter, at 10 µM, stronger effect = higher value
[13] = measured here: cell density z-score
[14] = measured here: nuclear c-Myc green intensity z-score
[15] = measured here: nuclear pErk red intensity z-score, stronger effect = higher value

Chain of Voltage-gated potassium channel subunit beta-2 (Rattus norvegicus) (P62483 whole entry, looked up): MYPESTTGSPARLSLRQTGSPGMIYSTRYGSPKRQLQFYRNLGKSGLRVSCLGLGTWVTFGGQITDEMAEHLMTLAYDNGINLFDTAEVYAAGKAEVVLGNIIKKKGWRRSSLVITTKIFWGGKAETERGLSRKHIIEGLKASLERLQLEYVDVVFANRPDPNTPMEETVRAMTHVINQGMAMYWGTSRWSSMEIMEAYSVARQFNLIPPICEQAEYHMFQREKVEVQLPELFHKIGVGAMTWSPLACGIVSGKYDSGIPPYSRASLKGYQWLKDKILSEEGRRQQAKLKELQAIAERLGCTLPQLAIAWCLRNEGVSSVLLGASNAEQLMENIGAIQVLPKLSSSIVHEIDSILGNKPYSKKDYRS
Chain of Dual specificity protein phosphatase 6 (Homo sapiens) (Q16828 whole entry, looked up): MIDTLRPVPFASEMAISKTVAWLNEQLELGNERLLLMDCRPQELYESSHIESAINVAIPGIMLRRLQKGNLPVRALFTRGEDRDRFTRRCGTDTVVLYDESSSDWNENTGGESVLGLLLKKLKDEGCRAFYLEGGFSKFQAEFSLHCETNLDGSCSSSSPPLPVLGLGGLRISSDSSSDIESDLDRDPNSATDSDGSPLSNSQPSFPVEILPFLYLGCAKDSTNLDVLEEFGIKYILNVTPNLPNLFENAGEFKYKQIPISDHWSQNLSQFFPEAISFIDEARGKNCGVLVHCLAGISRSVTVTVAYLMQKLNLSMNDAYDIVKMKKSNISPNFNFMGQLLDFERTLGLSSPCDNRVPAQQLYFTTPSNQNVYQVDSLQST
Chain of Alpha-2C adrenergic receptor (Homo sapiens) (P18825 whole entry, looked up): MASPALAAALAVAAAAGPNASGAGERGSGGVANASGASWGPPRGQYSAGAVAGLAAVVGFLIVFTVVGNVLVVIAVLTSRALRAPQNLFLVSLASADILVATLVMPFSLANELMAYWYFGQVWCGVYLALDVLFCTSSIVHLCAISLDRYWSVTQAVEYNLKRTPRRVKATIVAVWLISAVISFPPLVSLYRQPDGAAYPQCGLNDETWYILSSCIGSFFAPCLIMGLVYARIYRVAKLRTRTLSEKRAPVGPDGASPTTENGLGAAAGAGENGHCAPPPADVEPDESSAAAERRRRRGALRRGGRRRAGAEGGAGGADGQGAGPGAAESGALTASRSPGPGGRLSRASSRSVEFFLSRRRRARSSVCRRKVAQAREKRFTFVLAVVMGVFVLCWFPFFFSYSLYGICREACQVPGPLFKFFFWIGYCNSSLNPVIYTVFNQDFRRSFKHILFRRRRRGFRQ

SMILES | cell count [1] | inhibition [1] | inhibition of aggregation [2] | nuclei count [2] | inhibition [3] | nuclei count [3] | z-score [4, 13] | z-score [4, 14] | z-score [4, 15] | inhibition [5] | fluorescence slope [6] | NADPH fluorescence slope [7] | slope [8] | outcome [9] | inhibition [10] | inhibition [11] | inhibition [12]
CCOC(=O)C1CSc2[nH]c(=O)sc2C1c1ccccc1 (stereo not given) | 537 | -1.3% (inactive) | -4% (inactive) | 126% | -19.3% (inactive) | 144% | 0.417 | -0.0363 | 0.692 | -1.12% (inactive) | -0.378 (inactive) | -6.9e-05 (inactive) | 0.00596 (inactive) | inactive | -4.31% (inactive) | 5.91% (inactive) | 99.1% (active)
CCOC(=O)c1[nH]c2ccc(Br)cc2c1NC(=O)CCN1CCC(C(=O)OCC)CC1 | 566 | -16.7% (inactive) | 2.2% (inactive) | 96.4% | -91.6% (inactive) | 130% | 1.13 | -1.08 | 0.103 | -0.674% (inactive) | -0.523 (inactive) | -2.9e-05 (inactive) | 0.00522 (inactive) | inactive | 15.3% (inactive) | 7.83% (inactive) | -1.42% (inactive)
CC1=C(C)C(=O)C(CCCCC#CCCCC#CCO)=C(C)C1=O | 531 | 4.4% (inactive) | 9.6% (inactive) | 95.5% | -112% (inactive) | 108% | 0.752 | -0.729 | -1.42 | 19.2% (inactive) | -0.452 (inactive) | -2.1e-05 (inactive) | 0.00343 (inactive) | inactive | -6.32% (inactive) and 57.1% (active) | 14.4% (inactive) | 32.8% (inactive)
CCCCOc1ccc(C(=O)CCN2CCCCC2)cc1 | 591 | -10.4% (inactive) | 4.2% (inactive) | 92.4% | -91.6% (inactive) | 114% | 0.144 | -0.213 | -1.06 | 7.39% (inactive) | -0.421 (inactive) | -5.1e-05 (inactive) | 0.00405 (inactive) | inactive | 61.3% (active) | 4.68% (inactive) | 21.9% (inactive)
C=CCOc1nc2c(c(=O)n(C)c(=O)n2C)n1Cc1c(Cl)cccc1Cl | 556 | -2.9% (inactive) | -47.7% (inactive) | 115% | 14% (inactive) | 113% | -0.686 | 2.36 | -0.556 | -4.7% (inactive) | -0.502 (inactive) | -0.000118 (inactive) | 0.00485 (inactive) | inactive | -9.21% (inactive) | 11.4% (inactive) | 16% (inactive)
COc1ccc(/C=C/C(=O)Nc2ccccc2C(=O)O)cc1OC | 476 | -4.9% (inactive) | -20.4% (inactive) | 103% | -112% (inactive) | 128% | 0.437 | -0.319 | -0.448 | 15.3% (inactive) | -0.492 (inactive) | -8.1e-05 (inactive) | 0.0062 (inactive) | inactive | 3.58% (inactive) and -6.51% (inactive) | 16.4% (inactive) | 23.3% (inactive)
CC(=O)O[C@]1(C(C)=O)CC[C@H]2[C@@H]3C=C(C)C4=CC(=O)CC[C@]4(C)[C@H]3CC[C@@]21C | 697 | -4.5% (inactive) | -13.2% (inactive) | 103% | -91% (inactive) | 125% | 0.989 | -0.815 | -0.896 | 7.39% (inactive) | -0.492 (inactive) | -2e-05 (inactive) | 0.00287 (inactive) | inactive | 1.32% (inactive) | 15.7% (inactive) | 41% (inactive)
CC(=O)[C@H]1CC[C@H]2[C@@H]3CCC4=CC(=O)CC[C@]4(C)[C@H]3[C@H](O)C[C@]12C | 603 | -11.5% (inactive) | 8.3% (inactive) | 112% | -156% (inactive) | 135% | 1.17 | 0.758 | -0.978 | 7.39% (inactive) | -0.485 (inactive) | 4.5e-06 (inactive) | 0.00386 (inactive) | inactive | -5.96% (inactive) | -13.1% (inactive) | -16.3% (inactive)
COc1cccc(N2CCN(c3ncnc4c3[nH]c3ccc(F)cc34)CC2C)c1 (stereo not given) | 342 | -7% (inactive) | 10.9% (inactive) | 92.8% | 11.4% (inactive) | 127% | 0.762 | 0.103 | -1.52 | -3.5% (inactive) | -0.393 (inactive) | -9.3e-05 (inactive) | 0.00384 (inactive) | inactive | 25.3% (inactive) | 2.95% (inactive) | 98.8% (active)
O=C(c1cccc2ccccc12)N1CCC(N2CCN(c3ccccc3)CC2)CC1 | 373 | -1.4% (inactive) | 12.1% (inactive) | 95.9% | -64.1% (inactive) | 81.4% | 0.565 | 1.38 | -0.642 | 13.2% (inactive) | -0.528 (inactive) | -1.2e-05 (inactive) | 0.00499 (inactive) | inactive | 29.4% (inactive) | 4.24% (inactive) | 21.4% (inactive)

Reference: PubChem BioAssay
